Measured values reported in PubChem BioAssay (NCI).
Compounds without any hit were thinned out: in the full panel of roughly 79,000, 15% have a hit. Activity calls are given as the source filed them. Rule as the data show it: active = growth inhibition above about 70%; inactive = the rest.

What was measured:
[1] = NCI Yeast Anticancer Drug Screen. Data for the mec2-1 strain (AID 157); conditions: S. cerevisiae mec2-1 strain, stronger effect = higher value
How it was run: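 Compounds were applied to mec2-1 yeast cells. Their growth was then compared with that of vehicle-treated cultures to give growth inhibition.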

[2] = NCI Yeast Anticancer Drug Screen. Data for the rad14 strain (AID 159);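 also: 0% = growth of vehicle-treated control cultures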; conditions: S. cerevisiae rad14 strain growth inhibition, stronger effect = higher value
How it was run: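 Yeast cells carrying a defined DNA-repair defect were exposed to compounds, and growth inhibition was calculated relative to vehicle-treated control cultures.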

[3] = NCI Yeast Anticancer Drug Screen. Data for the sgs1 mgt1 strain (AID 161);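 also: 0% = growth of cultures given vehicle only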; conditions: S. cerevisiae sgs1 mgt1 strain, stronger effect = higher value
How it was run: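 Percent growth inhibition was derived by comparing compound-exposed mutant yeast with vehicle-exposed cultures. The strain carries alterations in DNA damage repair.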

[4] = NCI Yeast Anticancer Drug Screen. Data for the CLN2oe strain (AID 163);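 also: 0% = growth of vehicle-only control cultures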; conditions: S. cerevisiae CLN2oe strain, stronger effect = higher value
How it was run: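 Cells of an engineered yeast line with disturbed cell-cycle regulation are treated with compound. Inhibition of growth is then calculated relative to the vehicle-treated reference.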

[5] = NCI Yeast Anticancer Drug Screen. Data for the bub3 strain (AID 167); conditions: S. cerevisiae bub3 mutant strain, stronger effect = higher value
How it was run: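 Compounds were applied to a genetically altered yeast strain carrying a cell-cycle control defect. Growth inhibition was scored against vehicle-treated controls.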

[6] = NCI Yeast Anticancer Drug Screen. Data for the wt2 strain (AID 169);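 also: 0% = growth of vehicle-treated yeast cultures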; conditions: S. cerevisiae wt2 strain growth inhibition, stronger effect = higher value
How it was run: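 Growth of compound-treated yeast is measured and expressed as inhibition relative to vehicle-only controls.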

[7] = NCI Yeast Anticancer Drug Screen. Data for the sgs1 strain (AID 173);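 also: 0% = growth of vehicle-only control cultures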; conditions: S. cerevisiae sgs1 mutant, stronger effect = higher value
How it was run: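 Strain with an altered DNA repair or cell cycle pathway exposed to compound. Growth then measured. Value = inhibition versus vehicle control.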

[8] = NCI Yeast Anticancer Drug Screen. Data for the mlh1 rad18 strain (AID 175); conditions: S. cerevisiae mlh1 rad18 strain growth inhibition, stronger effect = higher value
How it was run: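 A repair-deficient yeast strain is exposed to test compound, and growth is scored relative to vehicle-treated controls.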

[9] = NCI Yeast Anticancer Drug Screen. Data for the rad18 strain (AID 177); conditions: S. cerevisiae rad18 mutant growth inhibition, stronger effect = higher value
How it was run: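 DNA-repair-defective yeast; compound treatment; growth inhibition scored against vehicle.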

[10] = NCI Yeast Anticancer Drug Screen. Data for the rad52 strain (AID 147);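 also: 0% = growth of vehicle-treated control cultures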; conditions: S. cerevisiae rad52 mutant growth inhibition, stronger effect = higher value
How it was run: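 Growth of repair-deficient yeast cells was compared between compound-treated and vehicle-treated cultures to give percent inhibition.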

[11] = NCI Yeast Anticancer Drug Screen. Data for the wt1 strain (AID 149);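 also: 0% = growth of vehicle-treated wt1 cultures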; conditions: S. cerevisiae wt1 strain (SPY 50644) growth inhibition, stronger effect = higher value
How it was run: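 Yeast wt1 strain exposed to compounds; growth inhibition measured relative to vehicle-treated controls.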

[12] = NCI Yeast Anticancer Drug Screen. Data for the rad50EPP+ strain (AID 151);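 also: 0% = growth of vehicle-treated control cultures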; conditions: S. cerevisiae rad50 mutant strain, stronger effect = higher value
How it was run: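 Measured: growth inhibition of rad50EPP+ yeast. Reference: vehicle-treated controls. Screen uses strains with defined genetic alterations in DNA damage repair or cell cycle control.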

[13] = NCI Yeast Anticancer Drug Screen. Data for the mgt1 strain (AID 153); conditions: S. cerevisiae mgt1 mutant growth inhibition, stronger effect = higher value
How it was run: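 Compounds were applied to mgt1 mutant yeast, and growth was then compared against vehicle-treated control cultures to give percent inhibition.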

[14] = NCI Yeast Anticancer Drug Screen. Data for the rad50 strain (AID 155);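 also: 0% = growth of vehicle-only cultures of the same strain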; conditions: S. cerevisiae rad50 strain growth inhibition, stronger effect = higher value
How it was run: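 Yeast carrying a defined DNA repair defect were exposed to test compounds, and growth was compared with vehicle-treated controls to give percent inhibition.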

[15] = NCI Yeast Anticancer Drug Screen. Data for the cln2 rad14 strain (AID 165);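 also: 0% = growth equal to vehicle treated cultures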; conditions: S. cerevisiae cln2 rad14 strain, stronger effect = higher value
How it was run: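 Strain: cln2 rad14 yeast, altered in cell cycle control and DNA damage repair. Read-out: growth inhibition vs vehicle.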

[16] = at 5.0 µM (retest, dose inferred, filed as 0.5)
[17] = at 50.0 µM (retest, dose inferred, filed as 5.0)

Measured: growth inhibition

Cc1cc2cc3cc(C)c(N)cc3nc2cc1N
inactive: [1]; at 11.0 µM 13% | [2]; at 1.2 µM -7% | [2]; at 3.7 µM -23% | [2]; at 11.0 µM 5% | [3]; [16] 16% | [4]; at 1.2 µM -1% | [4]; at 3.7 µM 8% | [4]; at 11.0 µM 17% | [4]; at 33.0 µM 46% | [5]; at 1.2 µM -20% | [5]; at 3.7 µM -5% | [5]; [16] 23% | [5]; at 11.0 µM 8% | [5]; at 33.0 µM 69% | [6]; at 1.2 µM -7% | [6]; at 3.7 µM -12% | [6]; at 11.0 µM 2% | [6]; at 33.0 µM 56% | [7]; at 1.2 µM -43% | [7]; at 3.7 µM -21% | [7]; at 11.0 µM 0% | [7]; at 33.0 µM 66% | [9]; at 1.2 µM -37% | [9]; at 3.7 µM -25% | [9]; at 11.0 µM -11% | [9]; at 33.0 µM 67%
active: [1]; [16] 78% | [1]; at 33.0 µM 82% | [1]; [17] 98% | [1]; at 50.0 µM 75.5% | [1]; at 100.0 µM 97% | [2]; at 33.0 µM 70% | [2]; at 100.0 µM 92% | [3]; [17] 98% | [3]; at 50.0 µM 85.2% | [4]; at 100.0 µM 83% | [5]; [17] 96% | [5]; at 50.0 µM 77.8% | [5]; at 100.0 µM 92% | [6]; at 100.0 µM 94% | [7]; at 100.0 µM 91% | [8]; [16] 94% | [8]; [17] 99% | [8]; at 50.0 µM 81.8% | [9]; at 100.0 µM 92%

CC12C(=O)OC(=O)C(c3ccccc31)c1ccccc12
active: [14]; at 50.0 µM 98.3% | [1]; at 50.0 µM 91% | [3]; at 50.0 µM 97.2% | [15]; at 50.0 µM 76.2% | [8]; at 50.0 µM 93.6%
inactive: [10]; at 1.2 µM -8% | [10]; at 3.7 µM -2% | [10]; at 11.0 µM -12% | [10]; at 33.0 µM -4% | [10]; at 100.0 µM 3% | [11]; at 1.2 µM 2% | [11]; at 3.7 µM -2% | [11]; at 11.0 µM 4% | [11]; at 33.0 µM 2% | [11]; at 100.0 µM 9% | [12]; at 1.2 µM -11% | [12]; at 3.7 µM -25% | [12]; at 11.0 µM -30% | [12]; at 33.0 µM 19% | [12]; at 100.0 µM 9% | [13]; at 1.2 µM -7% | [13]; at 3.7 µM -9% | [13]; at 11.0 µM -5% | [13]; at 33.0 µM -4% | [13]; at 100.0 µM -6% | [14]; at 1.2 µM -18% | [14]; at 3.7 µM -17% | [14]; [16] 43% | [14]; at 11.0 µM -16% | [14]; at 33.0 µM -16% | [14]; [17] 21% | [14]; at 100.0 µM 20% | [1]; at 1.2 µM -5% | [1]; at 3.7 µM -6% | [1]; [16] 47% | [1]; at 11.0 µM -5% | [1]; at 33.0 µM -5% | [1]; [17] 28% | [1]; at 100.0 µM -2% | [2]; at 1.2 µM -4% | [2]; at 3.7 µM -9% | [2]; at 11.0 µM 0% | [2]; at 33.0 µM 2% | [2]; at 100.0 µM 8% | [3]; [16] 33% | [3]; [17] 21% | [15]; [16] 9% | [15]; [17] 5% | [5]; at 1.2 µM -7% | [5]; at 3.7 µM -5% | [5]; [16] 28% | [5]; at 11.0 µM -8% | [5]; at 33.0 µM -5% | [5]; [17] 49% | [5]; at 50.0 µM 68.1% | [5]; at 100.0 µM 2% | [6]; at 1.2 µM -7% | [6]; at 3.7 µM -5% | [6]; at 11.0 µM 11% | [6]; at 33.0 µM 9% | [6]; at 100.0 µM 7% | [7]; at 1.2 µM -12% | [7]; at 3.7 µM -8% | [7]; at 11.0 µM -1% | [7]; at 33.0 µM 2% | [7]; at 100.0 µM 11% | [8]; [16] 58% | [8]; [17] 54% | [9]; at 1.2 µM -8% | [9]; at 3.7 µM -10% | [9]; at 11.0 µM -5% | [9]; at 33.0 µM 0% | [9]; at 100.0 µM -7%
